Compound activity from PubChem.
Sampled rows, rich in hits. Any-hit rate of the full collection: about 2.9%.
KDM5B inh – KDM5B demethylase inhibition; KDM5B demethylase, FDH-coupled NADH fluorescence (FDH is formaldehyde dehydrogenase); Potency, µM (titrated, usually from 57.7 µM), actives largely listed as inhibitors; 220,000 tested, 2.6% active; further: potency means the concentration at half of the fitted maximal effect; 0% is about no effect; nearly all actives have a fitted effect of over 70% in size
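Coupled FDH/NAD⁺ fluorescence readout. KDM5BΔAP 200 nM final; compound titration, 10 min RT preincubation; substrate mix 12.5 µM H3K4me3, 25 µM 2-OG, 50 µM Fe(II), 100 µM ascorbate, 0.25 mM NAD⁺, 0.25 U/mL FDH; ΔRFU over 30 min.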
SNCA expr inh – SNCA gene expression inhibition. HEK-293 SNCA-luciferase knock-in, luminescence, 24 h. Potency, µM (doses to about 57.2 µM), inactives show at the top dose activity change, negative = inhibition, actives largely listed as inhibitors. 140,000 tested, 0.17% active;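 further: potency means the concentration at half of the fitted maximal effect; plate controls were DMSO cells for no effect and cell-free wells for full effect; nearly all actives have a fitted effect of over 45% in size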
IP6K1 inhibitor – inhibitors of human IP6K1. Q92551. IP6K1 kinase, ADP-Glo luminescence, 2 h; active compounds read low. activity change, % (series mostly up to about 58 µM). 140,000 tested, 0.81% active. AID 1645851; in the data active means activity change below about -25%; further: on the % scale 0 is the no-effect control and ±100 the full control effect
Target sequence (Q92551 whole entry, looked up): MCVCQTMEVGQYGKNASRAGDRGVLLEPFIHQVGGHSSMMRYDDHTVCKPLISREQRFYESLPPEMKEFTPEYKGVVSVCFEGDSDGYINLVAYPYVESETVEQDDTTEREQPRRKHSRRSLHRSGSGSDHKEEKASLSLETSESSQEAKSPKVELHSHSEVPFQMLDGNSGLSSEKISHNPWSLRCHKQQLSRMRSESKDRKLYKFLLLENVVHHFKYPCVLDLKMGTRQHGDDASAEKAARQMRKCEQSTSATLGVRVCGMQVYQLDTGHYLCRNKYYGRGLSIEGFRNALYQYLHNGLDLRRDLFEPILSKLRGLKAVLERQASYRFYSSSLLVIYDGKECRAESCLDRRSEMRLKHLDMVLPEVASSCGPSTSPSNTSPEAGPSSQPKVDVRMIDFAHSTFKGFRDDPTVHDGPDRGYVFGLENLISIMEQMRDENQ
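ADP-Glo luminescence measures ADP made by human IP6K1 during a 2 h RT reaction with ATP/IP6 (mix at 1.3 mM/130 uM); top library doses 57.5 and 19.1 uM final.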
HEK293 viab – counter-screen for SNCA expression inhibitors: cell viability | HEK-293-SNCA-luc viability, GF-AFC fluorescence, 24 h | Potency, µM (doses to about 57.1 µM), for inactives: at the top dose activity change, negative = cytotoxicity, most hits filed as cytotoxic | 150,000 tested, 0.12% active | AID 1671193;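 further: potency means the concentration at half of the fitted maximal effect; 0% = DMSO-treated cells and -100% = medium-only wells without cells; nearly all actives have a fitted effect of over 30% in size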
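Cytotoxicity counterscreen: after 24 h compound treatment of genome-edited SNCA-luciferase HEK-293 cells, live-cell protease substrate GF-AFC read by fluorescence after 30 min; activity scaled between DMSO (0%) and medium-only (-100%), curves Hill-fitted.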
Starred values were filed as active, the others as inactive; i = inactive; ? = inconclusive; / = not tested or not shown; ! = not active in a repeat; [ ] = another dose, or the depositor's remark. Unless noted, the call rests on the fitted dose curve; in most records, active means well fitted curve in the direction sought with a large enough effect; inconclusive means small, poorly fitted or top-dose-only effect, or another doubt; inactive means no such curve, though single readings can be large; an effect the other way counts as inactive or inconclusive.

SMILES	KDM5B inh	SNCA expr inh	IP6K1 inhibitor	HEK293 viab
CN1CCN(C(=O)Cc2cccn2-c2ccc(Cl)cc2)CC1	i	5.9%	3.2	6.1%
O=C(c1ccccc1)N1C[C@@H]2C[C@H](C1)c1c(-c3cncnc3)ccc(=O)n1C2	?	-19.2%[87.6 µM]	-5.1	-0.4%[87.6 µM]
CC(C)(C)CC(C)(C)NCCc1ccccc1	i	/	/	/
Cc1nc(-c2cccs2)cc([C@H]2CN3CC[C@H]2C[C@@H]3CNC(=O)C(C)(C)C)n1	?	-27.1%[87.6 µM]	23.2	8.1%[87.6 µM]
Cc1[nH]nc2ccc(-c3cncc(OC[C@@H](N)Cc4c[nH]c5ccccc45)c3)cc12	/	0.108µM*	4.6	19.2µM*!
CN1CCN(C(=O)Cc2c[nH]c3ncc(-c4ccccc4F)cc23)CC1	35.5µM*	6.3%[87.6 µM]	-13.4	6.9%[87.6 µM]
COc1ccc(C(=O)NC[C@H]2C[C@@H]3CCN2C[C@@H]3c2cc(-c3ccc(N(C)C)cc3)nc(C)n2)cc1	28.2µM*	?	-3.7	-22.3%
CC1=C(O)C(=O)C=C2C1=CC=C1[C@@]2(C)CC[C@@]2(C)[C@@H]3C[C@](C)(C(=O)O)CC[C@]3(C)CC[C@]12C	/	7.64µM*	/	21.5µM*
Cc1nc(-c2ccco2)cc([C@H]2CN3CC[C@H]2C[C@@H]3CNC(=O)NC2CCCCC2)n1	31.6µM*	-5.0%[87.6 µM]	-7.2	-15.3%[87.6 µM]
CN1c2ncccc2CN(Cc2ccccn2)CC[C@H]1CO	31.6µM*	-4.2%[87.6 µM]	-10.7	6.0%[87.6 µM]
Cc1nc(-c2ccc(N(C)C)cc2)cc([C@H]2CN3CC[C@H]2C[C@@H]3COC(=O)NC(C)C)n1	28.2µM*	-16.5%	-8.9	-11.6%
COc1cc2c(cc1OCC1CC1)NC(=O)C21CCN(c2ncc(F)cn2)CC1	i	-25.0%[87.6 µM]	-24.3	-1.4%[87.6 µM]
COC1CCN(CC2CCCCCN2C(=O)Cc2cccc(F)c2)CC1 (configuration not stated)	/	-4.7%	5.2	-10.8%
Fc1cnccc1CN1CC[C@@H]2CN(Cc3ccccc3)[C@@H]2C1	/	17.6%	-3.8	10.1%
COc1cc2c(cc1Oc1ccccc1)NC(=O)C21CCN(c2cnccn2)CC1	31.6µM*	-30.0%[87.6 µM]	-15.9	-10.4%[87.6 µM]
CNC(=O)[C@@H]1[C@@H](c2ccccc2)CN2CCN(C(C)=O)C[C@H]12	/	/	-5.0	/
COc1cc2c(cc1OCC1CC1)NC(=O)C21CCN(c2nccc(C(F)(F)F)n2)CC1	22.4µM*	?	-16.9	0.2%
Cc1ccc2c(n1)N(C)[C@H](CO)CCN(Cc1ccco1)C2	?	-3.0%[87.6 µM]	-3.7	3.8%[87.6 µM]
Cc1ccc2[nH]cc(CCN)c2c1	i	/	/	/
O=C(c1ccc(F)cc1)N1C[C@@H]2C[C@H](C1)c1ccc(-c3cncnc3)c(=O)n1C2	39.8µM*	21.8%[87.6 µM]	0.1	1.6%[87.6 µM]
CC(C)(O)C=CC(=O)[C@](C)(O)[C@H]1[C@H](O)C[C@]2(C)[C@@H]3CC=C4[C@@H](C=C(O)C(=O)C4(C)C)[C@]3(C)C(=O)C[C@@]12C	/	13.6µM*	/	?
Cc1cccc(NC(=O)NC2N=C(c3ccccc3)c3ccccc3N(CC(=O)c3ccccc3C)C2=O)c1 (configuration not stated)	/	/	2.4	-7.8%
Cc1nc(-c2cccs2)cc([C@H]2CN3CC[C@H]2C[C@@H]3CO)n1	35.5µM*	3.55µM*	8.0	-24.8%[87.6 µM]
CC(C)c1ccc(NC(=O)OC[C@H]2C[C@@H]3CCN2C[C@@H]3c2cc(C3CCCC3)nc(-c3ccncc3)n2)cc1	i	?	1.7	?
CN(C)CC(=O)Nc1ccc2n(c1=O)C[C@H]1C[C@@H]2CN(C(=O)c2ccc(F)cc2)C1	i	-11.8%[87.6 µM]	-4.9	3.4%[87.6 µM]
SMILES	KDM5B inh	SNCA expr inh	IP6K1 inhibitor	HEK293 viab
CCOC(=O)[C@H]1CN(C(=O)/C=C/c2ccccc2)[C@]2(C)C(=O)Nc3ccccc3[C@H]12	/	-1.1%[25.6 µM]	15.1	-6.5%[23.9 µM]
CN1c2ncccc2CN(Cc2ccccc2)CC[C@H]1CO	31.6µM*	13.1%[87.6 µM]	-13.2	-1.7%[87.6 µM]
O=c1c(-c2cccs2)ccc2n1C[C@H]1C[C@@H]2CN(C2CCOCC2)C1	35.5µM*	-0.2%[87.6 µM]	-1.5	?
Cc1nc(-c2ccccc2Br)cc([C@H]2CN3CC[C@H]2C[C@@H]3CNC(=O)c2ccc(N(C)C)cc2)n1	i	-22.1%	-5.7	-28.1%
COc1cc2c(cc1OCc1ccccc1)NC(=O)C21CCN(c2ncc(F)cn2)CC1	31.6µM*	-2.9%[87.6 µM]	-16.8	-20.7%[87.6 µM]
COc1cc(CN2CCN(C(=O)COc3ccccc3)CC2)cc(OC)c1O	i	/	/	/
